Reference: PubChem BioAssay (Tox21)
Values without a mark were called inactive. Inconclusive results are not listed. The source made the active and inactive calls. Calls follow the shape of the full dose curve.

target: Acetylcholinesterase (Homo sapiens) (UniProt P22303); assay: Acetylcholinesterase (AChE) small molecule antagonists: colormetric cell-based qHTS assay (AID 1347395); details: SH-SY5Y cells AChE activity, colorimetric (Ellman); series mostly up to 115 µM; activity, negative = inhibition: at the top concentration; also: nearly all actives have a fitted effect of over 30% in size
Summary of the method: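 SH-SY5Y cells attached overnight, exposed to compound 30 min at 37 C, then given DTNB/acetylthiocholine; after 90 min at 37 C, colorimetric thiocholine read gives cellular AChE activity.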
% is scaled to controls: 0 for no effect and ±100 for the full control effect.

Chain of Acetylcholinesterase (Homo sapiens) (P22303 whole entry, looked up): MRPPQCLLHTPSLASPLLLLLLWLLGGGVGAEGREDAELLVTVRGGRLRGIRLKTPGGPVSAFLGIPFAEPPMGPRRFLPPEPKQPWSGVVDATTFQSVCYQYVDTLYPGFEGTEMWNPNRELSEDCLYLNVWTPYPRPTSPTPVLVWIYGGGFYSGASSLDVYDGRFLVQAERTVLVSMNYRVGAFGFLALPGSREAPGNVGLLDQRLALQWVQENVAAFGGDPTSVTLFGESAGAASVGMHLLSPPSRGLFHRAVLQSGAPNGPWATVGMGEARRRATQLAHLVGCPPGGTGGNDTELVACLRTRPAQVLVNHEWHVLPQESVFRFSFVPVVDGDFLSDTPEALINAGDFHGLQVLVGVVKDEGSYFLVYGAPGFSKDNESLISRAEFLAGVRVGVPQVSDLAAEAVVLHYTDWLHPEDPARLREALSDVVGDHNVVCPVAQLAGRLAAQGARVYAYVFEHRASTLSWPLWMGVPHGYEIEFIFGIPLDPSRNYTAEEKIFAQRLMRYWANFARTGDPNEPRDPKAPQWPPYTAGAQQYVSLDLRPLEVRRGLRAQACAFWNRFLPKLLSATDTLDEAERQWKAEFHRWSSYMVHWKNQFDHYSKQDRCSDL

Row | Compound | activity, negative = inhibition | Potency
1 | Nc1ccc(N)c2c1C(=O)c1ccccc1C2=O | 1.88% | 
2 | Cc1cc(=O)[nH]c(=O)[nH]1 | -0.145% | 
3 | COc1ccccc1NC(=O)CC(C)=O |  | inactive
4 | CC(C)(O)CCC(C)(C)O | 3.43% | 
5 | COC(=O)C(C)Oc1ccc(Oc2ncc(C(F)(F)F)cc2Cl)cc1 (stereo not given) |  | inactive
6 | Cc1cccc2c1ccc1ccccc12 | 1.33% | 
7 | COC(=O)CCC(=O)OC |  | inactive
8 | CC[C@H](C)C(=O)O[C@H]1C[C@H](O)C=C2C=C[C@H](C)[C@H](CC[C@@H](O)C[C@@H](O)CC(=O)O)[C@H]21 | 2.74% | 
9 | CCC(=O)O[C@H]1[C@H](O[C@@H]2[C@@H](C)[C@H](O[C@H]3C[C@@](C)(OC)[C@@H](O)[C@H](C)O3)[C@@H](C)C(=O)O[C@H](CC)[C@@](C)(O)[C@H](O)[C@@H](C)C(=O)[C@H](C)C[C@@]2(C)O)O[C@H](C)C[C@@H]1N(C)C |  | inactive
10 | C#CC(C)(CC)OC(=O)c1ccccc1C(=O)O (stereo not given) | -0.252% [at 52.9 µM] | 
11 | Nc1cc(Cl)cc(S(=O)(=O)O)c1O | -1.51% | 
12 | CC(C)(O)C(=O)c1ccccc1 | 0.185% | 
13 | CCCCC/C(C=O)=C\c1ccccc1 |  | inactive
14 | CC(C)(O)c1ccc(CNC(=O)c2cccnc2Oc2ccc3nonc3c2)cc1 | -1.97% | 
15 | CCCCCCCCCCCCCCCCCCOCC(O)CO (stereo not given) | -3.7% [at 52.9 µM] | 
16 | Nc1cc(=O)[nH]c(N)n1 | 2.43% [at 52.9 µM] | 
17 | CCOC(=O)O[C@]1(C(=O)OCCl)CC[C@H]2[C@@H]3CCC4=CC(=O)C=C[C@]4(C)[C@H]3[C@@H](O)C[C@@]21C | 0.121% [at 52.9 µM] | 
18 | CC(CC(=O)O)CC(C)(C)C (stereo not given) | 3.26% | 
19 | NC(=O)Nc1nc2ccccc2[nH]1 | -0.736% | 
20 | CC(=O)OCC(=O)[C@@]1(O)CC[C@H]2[C@@H]3CCC4=CC(=O)CC[C@]4(C)[C@H]3C(=O)C[C@@]21C | 0.545% [at 52.9 µM] | 

Row | Compound | activity, negative = inhibition | Potency
21 | CO/N=C(/C(=O)N[C@@H]1C(=O)N2C(C(=O)O)=C(COC(N)=O)CS[C@H]12)c1ccco1 | 1.77% | 
22 | C[C@]1(Cn2ccnn2)[C@H](C(=O)O)N2C(=O)C[C@H]2S1(=O)=O | -1.82% [at 52.9 µM] | 
23 | CN1CC(=O)N/C1=N/C(=O)Nc1cccc(Cl)c1 | 1.23% [at 52.9 µM] | 
24 | CNC(=S)NN | 0.36% | 
25 | C[C@]12CCC(=O)C=C1CC[C@H]1[C@@H]3CC[C@](O)(C(=O)CO)[C@@]3(C)C[C@H](O)[C@@]12F | 3.52% [at 52.9 µM] | 
26 | CCN(CCN)c1cccc(C)c1 |  | inactive
27 | CC(=O)CCc1ccc(OC(C)=O)cc1 | 0.172% | 
28 | CC(C)(C)c1ccc(CCC=O)cc1 | -6.46% | 
29 | O=C1OCc2ccccc21 | 2.75% | 
30 | C=C(C)C(=O)OCCO | 5.54% | 
31 | Cc1ccc(O)c(C(C)(C)C)c1 |  | inactive
32 | COc1cc(C=O)ccc1O |  | inactive
33 | CCc1c(C(=O)NN2CCCCC2)nn(-c2ccc(Cl)cc2Cl)c1-c1ccc(Br)cc1 | 5.21% | 
34 | c1ccc(OCc2ccc(CCCN3CCOCC3)cc2)cc1 | 1.14% [at 52.9 µM] | 
35 | Cc1cccc(N(C)C(=S)Oc2ccc3ccccc3c2)c1 |  | inactive
36 | C=C(C)C(=O)OCC(CC)(COC(=O)C(=C)C)COC(=O)C(=C)C |  | inactive
37 | CC(CO)(CO)C(=O)O | -0.375% | 
38 | CCCCCC(C)=O |  | inactive
39 | Cc1ccc(C)c(S(=O)(=O)O)c1 |  | inactive
40 | c1ccc2c(c1)ccc1cc3c(ccc4ccccc43)cc12 |  | inactive

target: Acetylcholinesterase (Homo sapiens) (UniProt P22303); assay: Acetylcholinesterase (AChE) small molecule antagonists: enzyme-based qHTS assay (AID 1347397); details: Potency: AChE enzyme activity inhibition; outcome: AChE enzyme activity inhibition; series mostly up to 115 µM; activity change, negative = inhibition: at the top concentration; also: nearly all actives have a fitted effect of over 55% in size
Summary of the method: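 Recombinant human AChE, dispensed at 50 mU/mL, was preincubated with Tox21 10K compounds or DMSO vehicle for 30 min at room temperature. DTNB plus acetylthiocholine was then added, and thiocholine was measured colorimetrically after a further 10 min.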

Row | Compound | activity change, negative = inhibition | Potency
41 | Nc1ccc(N)c2c1C(=O)c1ccccc1C2=O | -9.09% | 
42 | Cc1cc(=O)[nH]c(=O)[nH]1 | -1.77% | 
43 | COc1ccccc1NC(=O)CC(C)=O |  | inactive
44 | CC(C)(O)CCC(C)(C)O | -0.556% | 
45 | COC(=O)C(C)Oc1ccc(Oc2ncc(C(F)(F)F)cc2Cl)cc1 (stereo not given) |  | inactive
46 | Cc1cccc2c1ccc1ccccc12 | 1.22% | 
47 | COC(=O)CCC(=O)OC |  | inactive
48 | CC[C@H](C)C(=O)O[C@H]1C[C@H](O)C=C2C=C[C@H](C)[C@H](CC[C@@H](O)C[C@@H](O)CC(=O)O)[C@H]21 | 0.1% | 
49 | CCC(=O)O[C@H]1[C@H](O[C@@H]2[C@@H](C)[C@H](O[C@H]3C[C@@](C)(OC)[C@@H](O)[C@H](C)O3)[C@@H](C)C(=O)O[C@H](CC)[C@@](C)(O)[C@H](O)[C@@H](C)C(=O)[C@H](C)C[C@@]2(C)O)O[C@H](C)C[C@@H]1N(C)C |  | inactive
50 | C#CC(C)(CC)OC(=O)c1ccccc1C(=O)O (stereo not given) | 0.255% [at 53 µM] | 
51 | Nc1cc(Cl)cc(S(=O)(=O)O)c1O | 1.63% | 
52 | CC(C)(O)C(=O)c1ccccc1 | 1.03% | 
53 | CCCCC/C(C=O)=C\c1ccccc1 |  | inactive
54 | CC(C)(O)c1ccc(CNC(=O)c2cccnc2Oc2ccc3nonc3c2)cc1 | 0.516% | 
55 | CCCCCCCCCCCCCCCCCCOCC(O)CO (stereo not given) | -0.27% [at 53 µM] | 
56 | Nc1cc(=O)[nH]c(N)n1 | 0.596% [at 53 µM] | 
57 | CCOC(=O)O[C@]1(C(=O)OCCl)CC[C@H]2[C@@H]3CCC4=CC(=O)C=C[C@]4(C)[C@H]3[C@@H](O)C[C@@]21C | 2.56% [at 53 µM] | 
58 | CC(CC(=O)O)CC(C)(C)C (stereo not given) | -0.271% | 
59 | NC(=O)Nc1nc2ccccc2[nH]1 | -1.22% | 
60 | CC(=O)OCC(=O)[C@@]1(O)CC[C@H]2[C@@H]3CCC4=CC(=O)CC[C@]4(C)[C@H]3C(=O)C[C@@]21C | 0.999% [at 53 µM] | 

Row | Compound | activity change, negative = inhibition | Potency
61 | CO/N=C(/C(=O)N[C@@H]1C(=O)N2C(C(=O)O)=C(COC(N)=O)CS[C@H]12)c1ccco1 | 3.07% | 
62 | C[C@]1(Cn2ccnn2)[C@H](C(=O)O)N2C(=O)C[C@H]2S1(=O)=O | 0.535% [at 53 µM] | 
63 | CN1CC(=O)N/C1=N/C(=O)Nc1cccc(Cl)c1 | 0.139% [at 53 µM] | 
64 | CNC(=S)NN | 2.84% | 
65 | C[C@]12CCC(=O)C=C1CC[C@H]1[C@@H]3CC[C@](O)(C(=O)CO)[C@@]3(C)C[C@H](O)[C@@]12F | 0.88% [at 53 µM] | 
66 | CCN(CCN)c1cccc(C)c1 |  | inactive
67 | CC(=O)CCc1ccc(OC(C)=O)cc1 | -0.65% | 
68 | CC(C)(C)c1ccc(CCC=O)cc1 | -0.129% | 
69 | O=C1OCc2ccccc21 | 0.003% | 
70 | C=C(C)C(=O)OCCO | -3.29% | 
71 | Cc1ccc(O)c(C(C)(C)C)c1 |  | inactive
72 | COc1cc(C=O)ccc1O |  | inactive
73 | CCc1c(C(=O)NN2CCCCC2)nn(-c2ccc(Cl)cc2Cl)c1-c1ccc(Br)cc1 | 1.84% | 
74 | c1ccc(OCc2ccc(CCCN3CCOCC3)cc2)cc1 | 0.562% [at 53 µM] | 
75 | Cc1cccc(N(C)C(=S)Oc2ccc3ccccc3c2)c1 |  | inactive
76 | C=C(C)C(=O)OCC(CC)(COC(=O)C(=C)C)COC(=O)C(=C)C |  | inactive
77 | CC(CO)(CO)C(=O)O | 0.682% | 
78 | CCCCCC(C)=O |  | inactive
79 | Cc1ccc(C)c(S(=O)(=O)O)c1 |  | inactive
80 | c1ccc2c(c1)ccc1cc3c(ccc4ccccc43)cc12 |  | inactive
